Assay outcomes: PubChem BioAssay, several laboratories
WT yeast gro inh: growth inhibition of WT yeast, mitochondrial fusion screen; inhibition, % at 10 µM; 2.1% of 190,000 active; mitochondrial fusion phenotypic screen, WT strain; in the data active means inhibition above about 58%; tested in S. cerevisiae
L major viab: reduces viability of Leishmania major promastigotes; resazurin fluorescence viability; inhibition, % at 10 µM; 9% of 200,000 active; AID 1063; in the data active means inhibition above about 50%;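 further: promastigotes grown with compound for 44 hours at 28 °C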
CHOP inhibitor: blocks CHOP induction under ER stress | CHO-K1 CHOP-promoter luciferase, tunicamycin-induced, 15-18 h | inhibition, % at 10 µM | 3.8% of 220,000 active | AID 2732;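 active means compounds that reduced the stress-induced luciferase reporter signal by more than about 70% of percent inhibition, limit read from the data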;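 further: 0% = tunicamycin plus vehicle and 100% = wells without tunicamycin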
RAM inhibit: blocks the yeast RAM network; inhibition, % at 50 µM; S. cerevisiae dse1pr::URA3 reporter, 5-FOA growth OD615, 2 d; analog-sensitive cbk1-as2 kinase mutant strain; 1.8% of 190,000 active; AID 868;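 active means inhibition above a set limit, 3 SD over mean compound inhibition, cut at about 8.4% in these data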;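 further: 0% = DMSO-only wells with no growth and 100% = 10 µM 1-NA-PP1 full growth; inhibition rescues growth on 5-FOA so higher OD means more RAM inhibition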
Lmaj promast 1uM: inhibitors of Leishmania major promastigote growth, repeat at 1 uM. shares compounds with L major viab. L. major promastigote growth, resazurin fluorescence, 48 h. inhibition, % at 1 µM. 13% of 1,100 active;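 active means inhibition above about 50% in both repeat tests, limit read from the data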
* marks the source's active call; other numbers are inactive results; / = not tested or not shown. Compounds with a hit are over-represented: about 13% of the library has one in this group of screens.

SMILES	WT yeast gro inh	L major viab	CHOP inhibitor	RAM inhibit	Lmaj promast 1uM
Cc1cc(=O)nc2c3ccccc3n(CC(=O)Nc3ccccc3Br)n12	/	/	11	/	/
COc1cccc(C(=O)N(Cc2ccc3c(c2)OCO3)Cc2nc3ccccc3c(=O)[nH]2)c1	-10	82*	13	1	-19
O=C(Cc1ccccc1)Nc1ccccc1Oc1ccccc1	2	-8	18	0	/
CC1=Nc2cccc3cccc(c23)N1C	-6	85*	20	-1	-18
CC1(C)CC(=O)CC(=O)/C1=N\Nc1c(Cl)cc(Cl)cc1Cl	3	-8	-4	2	/
COc1ccc(OC)c(C(=O)c2ccc(C(=O)c3cc(OC)ccc3OC)cc2)c1	-1	-2	29	5	/
Cc1c2ccccc2nc2c(F)c(NC(C)C)c(F)c(F)c12	16	50*	11	1	10
COc1cccc(/C=N/n2c(SC)nnc2-c2ccccc2)c1OC	11	84*	26	4	22
NC(=S)Nc1cccc2cc3ccccc3cc12	-8	98*	12	0	-7
N#Cc1nc(Cc2cccc3ccccc23)oc1NCCCN1CCOCC1	-4	20	31	1	/
COC(=O)c1ccc(CNC(=O)COC(=O)COc2ccc(OC)cc2)cc1	-10	-8	-56	0	/
COc1ccc(CCNC(=O)CO/N=C/c2cc3c(cc2Br)OCO3)cc1OC	0	-3	14	2	/
O=C(Nc1ccccc1)NC1(C(=O)NCc2ccco2)CCCCC1	-15	4	2	1	/
O=C(NC1CCN(Cc2ccccc2)CC1)C1CCN(S(=O)(=O)c2cccc3cccnc23)CC1	5	-4	/	/	/
Cc1cc(C(=O)CSc2nnnn2C)c(C)n1-c1cccc(F)c1	16	7	-10	-1	/
CN(CC(=O)OCC(N)=O)S(=O)(=O)c1ccc(Cl)cc1	-9	3	27	0	/
O=C(Nc1cccc(-c2nnn(CC(=O)N3CCc4ccccc4C3)n2)c1)C1CCC1	-3	99*	16	4	-2
O=C1OCCC1Sc1nnnn1-c1ccc(Cl)cc1 (stereo unspecified)	1	-2	8	0	/
Cc1noc(C)c1S(=O)(=O)NCCCN1CCN(Cc2ccccc2)CC1	-18	92*	28	-1	-11
Cc1ccc(S(=O)(=O)NNC(=O)C2CCN(Cc3ccccc3)CC2)cc1	-32	85*	0	1	4
CCOC(=O)C[N+](C)(C)CCOC1CC2CCC1(C)C2(C)C (stereo unspecified)	2	-6	-9	1	/
COc1ccc(/C(N)=N/OC(=O)CCCN2C(=O)c3ccccc3C2=O)cc1OC	2	-7	13	1	/
COc1ccc(C(N)CCc2ccc(C)o2)cc1 (stereo unspecified)	26	54*	9	2	-15
O=C(c1ccccc1SCc1ccc(F)cc1)N1CCOCC1	1	-4	-1	0	/
O=C(CNCc1cccnc1)Nc1cc(C(F)(F)F)ccc1N1CCOCC1	/	/	-8	/	/
SMILES	WT yeast gro inh	L major viab	CHOP inhibitor	RAM inhibit	Lmaj promast 1uM
COC(=O)c1cccc2c1-c1ccccc1/C2=N/O	23	70*	87*	0	-29
O=c1cc(N2CCCCC2)nc2n1CCCS2	-2	71*	24	0	-3
N#C/C(=C(/O)Cc1ccccc1)P(=O)(c1ccccc1)c1ccccc1	/	/	13	/	/
Cn1c(=O)c2nc(-c3ccccc3)oc2c2ccccc21	12	92*	-3	3	72*
Cc1ccc(C(=O)OCC(=O)c2ccc(Cl)s2)s1	26	92*	46	0	-8
O=C(N/N=C/c1ccccc1)NC1CCCCC1	-1	4	39	1	/
COc1cc(NC(C)CCCN)c2ncccc2c1Oc1ccccc1 (stereo unspecified)	21	101*	-31	2	101*
COCCNC(=O)c1cn(C)c2ccccc2c1=O	-3	2	38	1	/
CC1CCCN(C(=O)c2cc(N3C(=O)C4C5CCC(C5)C4C3=O)ccc2Cl)C1 (stereo unspecified)	-4	-4	17	2	/
N#Cc1ccc(Oc2ccc(-c3nc4ccccc4nc3-c3ccccc3)cc2)cc1C#N	-4	93*	4	5	1
Cn1c2ccccc2n2c(=O)c(Cl)c(-c3ccccc3)c(C#N)c12	18	62*	73*	6	0
O=C(/C=C/c1ccccc1)OCCCN=C1NS(=O)(=O)c2ccccc21	-6	9	-8	1	/
Cc1scc(C(=O)N2CCN(c3ccc(Cl)cc3)CC2)c1C	46	2	40	1	/
C1=Nc2ccccc2CN1c1ccccc1	2	85*	-24	0	-8
COc1cccc2c1N1C(=O)c3c(C(=O)O)cccc3C1CC2(C)C (stereo unspecified)	5	-3	-16	1	/
O[C@H]1COC2C1OC[C@@H]2O (stereo partly specified)	0	-4	9	0	/
Cc1cc(/C=C(/C#N)c2nc3ccccc3[nH]2)c(C)n1-c1cccc([N+](=O)[O-])c1	29	88*	15	5	17
COc1cc(/C=N/NC(N)=S)cc(Br)c1OCc1ccccc1F	34	99*	32	3	22
COc1ccc(NC(=O)COC(=O)c2ccc(S(=O)(=O)N(C)c3ccccc3OC)cc2)c(OC)c1	-9	99*	1	0	-6
COc1ccccc1N1CCN(C(=O)Cn2nc3n(C)c4ccccc4n3c(=O)c2=O)CC1	-14	-5	-8	2	/
CCn1cc([N+](=O)[O-])c(C(=O)N2N=C(c3ccc(OC)cc3OC)CC2c2ccccc2O)n1 (stereo unspecified)	-14	60*	26	4	1
CSc1nnc(Cc2sc(-c3ccccc3)nc2-c2ccccc2)o1	9	93*	83*	4	-11
CCC(=O)N(CCc1ccc(OC)c(OC)c1)Cc1cc2ccc(C)cc2n2nnnc12	-5	19	35	4	/
CCN(CC)C(=O)CS(=O)(=O)CC(=O)Nc1cc(OCCOC)c(Cl)cc1Cl	-2	-3	13	2	/
CCOC(=O)Nc1ccc2c(c1)Nc1ccccc1S2	13	67*	36	2	-15
CC(=O)Nc1cccc(NC(C)=O)n1	-11	-2	17	0	/
CCCCCOc1ccc(Br)cc1/C(C)=N/NC1=NCCN1	70	100*	/	0	35
COCCCn1[nH]c2c3c(ccc2c1=O)C(=O)c1ccccc1C3=O	14	94*	24	0	7
CCOC(=O)N1CCC(NS(=O)(=O)c2cc3c(cc2Cl)NC(=O)CO3)CC1	7	55*	-8	1	-8
